In PubChem BioAssay AID1159580 (chemical genetic matrix, 2015):
Among all 5,500 compounds or so, about 2,000 (36%) were called active. Another 18% or so got no clear call; they are omitted. This is one part of the list. Unmarked numbers belong to inactive results. Cut-off read from the data, not from the text of the source: active = normalized growth mostly below about 0.91 (no sharp cut-off); inconclusive = no clear call, values can overlap the other calls; inactive = mostly above about 0.92.

Test: chemical genetic growth profiling, strain panel (AID 1159580);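 note: tested at 20 µM; growth read once vehicle control cultures reached saturation at 30 °C; 1 = growth at the plate median or of vehicle wells; lower values mean less growth of the strain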
Details: growth OD

In the case of Cc1ccc(COc2ccc(C)nc2[N+](=O)[O-])cc1, the normalized growth (S. cerevisiae deletion strains, locus YAL013W, strain DEP1, stronger effect = lower value) was 0.977, the normalized growth (S. cerevisiae deletion strains, locus YBR229C, strain ROT2, stronger effect = lower value) was 0.932 and the normalized growth (S. cerevisiae deletion strains, locus YCL061C, strain MRC1, stronger effect = lower value) was 0.946. For the same molecule, the normalized growth (S. cerevisiae deletion strains, locus YDL101C, strain DUN1, stronger effect = lower value) was 0.905, the normalized growth (S. cerevisiae deletion strains, locus YDL134C, strain PPH21, stronger effect = lower value) was 0.902 (active) and the normalized growth (S. cerevisiae deletion strains, locus YDR150W, strain NUM1, stronger effect = lower value) was 0.854. The normalized growth (S. cerevisiae deletion strains, locus YEL061C, strain CIN8, stronger effect = lower value) was 0.922, the normalized growth (S. cerevisiae deletion strains, locus YGR078C, strain PAC10, stronger effect = lower value) was 0.918 (active) and the normalized growth (S. cerevisiae deletion strains, locus YGR229C, strain SMI1, stronger effect = lower value) was 0.958. The normalized growth (S. cerevisiae deletion strains, locus YHR030C, strain SLT2, stronger effect = lower value) was 0.252 (active), the normalized growth (S. cerevisiae deletion strains, locus YHR087W, strain rtc3, stronger effect = lower value) was 0.959 and the normalized growth (S. cerevisiae deletion strains, locus YJL187C, strain SWE1, stronger effect = lower value) was 0.932 (active). The normalized growth (S. cerevisiae deletion strains, locus YJR043C, strain POL32, stronger effect = lower value) was 0.872 (active), the normalized growth (S. cerevisiae deletion strains, locus YJR075W, strain HOC1, stronger effect = lower value) was 0.857 (active) and the normalized growth (S. cerevisiae deletion strains, locus YLR039C, strain RIC1, stronger effect = lower value) was 0.57 (active). The normalized growth (S. cerevisiae deletion strains, locus YLR058C, strain SHM2 (second series), stronger effect = lower value) was 0.954, the normalized growth (S. cerevisiae deletion strains, locus YLR085C, strain ARP6, stronger effect = lower value) was 0.295 (active) and the normalized growth (S. cerevisiae deletion strains, locus YLR262C, strain YPT6, stronger effect = lower value) was 0.593 (active). For the same molecule, the normalized growth (S. cerevisiae deletion strains, locus YML094W, strain GIM5, stronger effect = lower value) was 0.855 (active), the normalized growth (S. cerevisiae deletion strains, locus YMR219W, strain ESC1, stronger effect = lower value) was 0.939 (active) and the normalized growth (S. cerevisiae deletion strains, locus YNL153C, strain GIM3, stronger effect = lower value) was 0.951. For the same molecule, the normalized growth (S. cerevisiae deletion strains, locus YNL298W, strain CLA4 (second series), stronger effect = lower value) was 0.75 (active), the normalized growth (S. cerevisiae deletion strains, locus YNL322C, strain KRE1, stronger effect = lower value) was 0.972 and the normalized growth (S. cerevisiae deletion strains, locus YNR030W, strain Alg12, stronger effect = lower value) was 0.758 (active). The normalized growth (S. cerevisiae deletion strains, locus YOL006C, strain TOP1, stronger effect = lower value) was 0.593 (active), the normalized growth (S. cerevisiae deletion strains, locus YPL055C, strain LGE1, stronger effect = lower value) was 0.809 and the normalized growth (S. cerevisiae deletion strains, locus YPL241C, strain CIN2, stronger effect = lower value) was 0.71 (active). For the same molecule, the normalized growth (S. cerevisiae deletion strains, locus YPR135W, strain CTF4, stronger effect = lower value) was 0.382 (active) and the normalized growth (S. cerevisiae strains, strain wild type, stronger effect = lower value) was 0.859 (active).
